Laboratory results: PubChem BioAssay (EPA / NIEHS)
The source made the active and inactive calls. How the source made its calls: active means hit-call score of the fitted dose curve at least 0.9, where 1 is the maximum; inactive means score below 0.9.

Test: CEETOX_H295R_OHPROG: CeeTox H295R High-throughput Steroidogenesis Assay for OH-Progesterone (OHPROG) (AID 2283435);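 on AC50: human adrenal H295R cells primed 48 h with 10 µM forskolin; 17alpha-hydroxyprogesterone secreted into medium measured by HPLC-MS/MS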
Settings: actives raise or lower the signal
Summary of the method: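 Secreted 17alpha-hydroxyprogesterone is read by tandem MS from media of forskolin-primed H295R cells dosed with chemical for 48 h. Activity is fitted in both directions against DMSO baseline; cytotoxic concentrations are re-tested diluted.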
With `Cc1cccc(N(C)C)c1` the outcome was “inactive”.
In the case of `C#C[C@]1(O)CC[C@H]2[C@@H]3CCc4cc(OC)ccc4[C@H]3CC[C@@]21C`, the AC50 is reported as 7.82 µM (active).
In the case of `c1ccc(B(c2ccccc2)c2ccccc2)cc1`, the outcome is reported as “inactive”.
For `Nc1ccc(Oc2cccc(Oc3ccc(N)cc3)c2)cc1`, the AC50 was 2.87 µM (active).
In the case of `CC(=O)Nc1ccc(N=Nc2cc(C)ccc2O)cc1`, the AC50 is reported as 16 µM (active).
In the case of `CCCCCCS`, the outcome is reported as “inactive”.
For `CC(Cc1ccc(O)c(O)c1)C(C)Cc1ccc(O)c(O)c1` (stereo not given), the AC50 was 4.19 µM (active).

Test: CEETOX_H295R_ANDR: CeeTox H295R High-throughput Steroidogenesis Assay for Androstenedione (ANDR) (AID 2283436);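 further: human H295R adrenal cells exposed for 48 h with androstenedione measured in medium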
Settings: actives raise or lower the signal
Summary of the method: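 H295R cells, following OECD 456 with minor changes, exposed to chemicals for 48 h. Androstenedione in the medium was quantified by HPLC-MS/MS after MTBE extraction. Fitting was bidirectional versus DMSO; chemicals were diluted until MTT viability was ≥70%.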
In the case of `Cc1cccc(N(C)C)c1`, the outcome is reported as “inactive”.
In the case of `CC(=O)Nc1ccc(N=Nc2cc(C)ccc2O)cc1`, the AC50 is reported as 25 µM (active).
With `CCCCCCS` the outcome was “inactive”.
